Results published in ChEMBL document CHEMBL1961873, “Compounds: GSK PKIS; Assays: Nanosyn kinase panel” (2012).

Experiments:
[1] = biological target: High affinity nerve growth factor receptor (Homo sapiens) (UniProt P04629); settings: at 1 µM;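 note: each value is the mean percent inhibition of TRKA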
[2] = biological target: BDNF/NT-3 growth factors receptor (Homo sapiens) (UniProt Q16620); settings: at 0.1 µM
[3] = biological target: BDNF/NT-3 growth factors receptor (Homo sapiens) (UniProt Q16620); settings: at 1 µM
[4] = biological target: NT-3 growth factor receptor (Homo sapiens) (UniProt Q16288); settings: at 0.1 µM
NT-3 growth factor receptor (Homo sapiens), sequence (Q16288 32-839 limits assumed): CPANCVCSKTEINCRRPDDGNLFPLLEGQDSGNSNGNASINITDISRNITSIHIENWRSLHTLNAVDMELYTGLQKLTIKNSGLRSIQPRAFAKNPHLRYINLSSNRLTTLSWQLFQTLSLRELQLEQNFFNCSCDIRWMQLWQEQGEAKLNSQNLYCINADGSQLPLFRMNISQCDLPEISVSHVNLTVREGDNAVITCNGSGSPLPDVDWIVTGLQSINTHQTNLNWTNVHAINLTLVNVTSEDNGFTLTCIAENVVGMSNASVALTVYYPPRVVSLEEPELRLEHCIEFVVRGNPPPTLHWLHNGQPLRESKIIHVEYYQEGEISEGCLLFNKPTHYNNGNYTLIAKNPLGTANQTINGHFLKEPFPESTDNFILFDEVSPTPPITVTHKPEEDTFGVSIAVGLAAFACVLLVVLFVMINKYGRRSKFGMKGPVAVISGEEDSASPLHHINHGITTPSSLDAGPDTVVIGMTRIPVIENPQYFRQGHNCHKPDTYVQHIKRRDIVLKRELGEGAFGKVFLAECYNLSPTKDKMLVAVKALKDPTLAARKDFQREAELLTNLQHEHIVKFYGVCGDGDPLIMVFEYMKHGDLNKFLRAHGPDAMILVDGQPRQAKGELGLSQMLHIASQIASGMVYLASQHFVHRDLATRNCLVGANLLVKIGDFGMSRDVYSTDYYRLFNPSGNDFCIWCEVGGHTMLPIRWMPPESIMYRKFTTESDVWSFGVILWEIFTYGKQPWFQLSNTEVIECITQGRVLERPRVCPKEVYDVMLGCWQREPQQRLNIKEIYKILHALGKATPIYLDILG

[5] = biological target: NT-3 growth factor receptor (Homo sapiens) (UniProt Q16288); settings: at 1 µM
[6] = biological target: T1, Tyrosine-protein kinase TXK (Homo sapiens) (UniProt P42681); settings: at 0.1 µM
T1 sequence (whole entry): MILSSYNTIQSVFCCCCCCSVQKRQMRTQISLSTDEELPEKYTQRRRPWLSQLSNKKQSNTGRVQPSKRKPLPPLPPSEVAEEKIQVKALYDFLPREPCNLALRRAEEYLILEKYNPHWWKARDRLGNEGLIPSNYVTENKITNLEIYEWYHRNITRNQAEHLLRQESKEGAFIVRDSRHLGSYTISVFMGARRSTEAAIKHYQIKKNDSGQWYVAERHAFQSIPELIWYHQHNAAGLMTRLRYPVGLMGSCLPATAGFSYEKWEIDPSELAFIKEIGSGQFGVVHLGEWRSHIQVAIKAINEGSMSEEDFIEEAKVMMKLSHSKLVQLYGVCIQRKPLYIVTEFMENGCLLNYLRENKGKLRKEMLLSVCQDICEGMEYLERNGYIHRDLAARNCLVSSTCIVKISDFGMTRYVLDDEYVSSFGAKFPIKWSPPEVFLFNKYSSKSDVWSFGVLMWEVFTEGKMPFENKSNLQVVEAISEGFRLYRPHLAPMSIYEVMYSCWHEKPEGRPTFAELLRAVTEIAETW

[7] = biological target: T1, Tyrosine-protein kinase TXK (Homo sapiens); settings: at 1 µM
[8] = biological target: Non-receptor tyrosine-protein kinase TYK2 (Homo sapiens) (UniProt P29597); settings: at 0.1 µM;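 note: each value is a mean of the inhibition readings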
Non-receptor tyrosine-protein kinase TYK2 (Homo sapiens), sequence (P29597 whole entry): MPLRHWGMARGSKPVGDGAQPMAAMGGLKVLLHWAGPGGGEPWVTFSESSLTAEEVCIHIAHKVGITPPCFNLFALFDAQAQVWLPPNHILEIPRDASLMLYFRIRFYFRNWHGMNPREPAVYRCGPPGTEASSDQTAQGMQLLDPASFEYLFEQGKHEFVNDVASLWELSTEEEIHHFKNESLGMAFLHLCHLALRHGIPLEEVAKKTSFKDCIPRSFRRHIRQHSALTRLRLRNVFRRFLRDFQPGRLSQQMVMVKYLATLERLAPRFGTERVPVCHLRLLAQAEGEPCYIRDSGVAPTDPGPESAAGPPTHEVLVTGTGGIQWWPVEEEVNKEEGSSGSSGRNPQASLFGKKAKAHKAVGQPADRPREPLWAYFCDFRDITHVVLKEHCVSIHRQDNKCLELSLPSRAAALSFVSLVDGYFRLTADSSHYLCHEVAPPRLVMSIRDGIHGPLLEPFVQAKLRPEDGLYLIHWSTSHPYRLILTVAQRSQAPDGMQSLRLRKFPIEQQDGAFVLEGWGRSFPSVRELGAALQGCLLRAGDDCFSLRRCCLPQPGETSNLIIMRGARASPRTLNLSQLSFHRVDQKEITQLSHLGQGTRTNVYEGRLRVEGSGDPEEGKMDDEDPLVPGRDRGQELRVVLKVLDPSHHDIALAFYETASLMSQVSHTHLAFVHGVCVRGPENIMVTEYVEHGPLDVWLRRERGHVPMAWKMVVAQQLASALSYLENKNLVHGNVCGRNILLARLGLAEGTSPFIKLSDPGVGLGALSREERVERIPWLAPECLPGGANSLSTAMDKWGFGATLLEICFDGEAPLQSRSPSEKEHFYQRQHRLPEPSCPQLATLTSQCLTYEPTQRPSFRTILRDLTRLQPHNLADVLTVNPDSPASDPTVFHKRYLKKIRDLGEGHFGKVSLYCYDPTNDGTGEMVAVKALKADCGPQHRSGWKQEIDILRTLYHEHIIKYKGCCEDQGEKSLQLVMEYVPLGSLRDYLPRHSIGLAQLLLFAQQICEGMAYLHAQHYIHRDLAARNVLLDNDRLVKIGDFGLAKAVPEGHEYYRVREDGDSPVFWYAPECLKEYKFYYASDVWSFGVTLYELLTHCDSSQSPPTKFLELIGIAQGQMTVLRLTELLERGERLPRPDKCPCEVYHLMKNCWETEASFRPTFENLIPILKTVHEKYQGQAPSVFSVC

[9] = biological target: T2, Dual specificity protein kinase TTK (Homo sapiens) (UniProt P33981); settings: at 1 µM;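 note: reported figures are mean TTK inhibition at 1 µM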
T2 sequence (whole entry): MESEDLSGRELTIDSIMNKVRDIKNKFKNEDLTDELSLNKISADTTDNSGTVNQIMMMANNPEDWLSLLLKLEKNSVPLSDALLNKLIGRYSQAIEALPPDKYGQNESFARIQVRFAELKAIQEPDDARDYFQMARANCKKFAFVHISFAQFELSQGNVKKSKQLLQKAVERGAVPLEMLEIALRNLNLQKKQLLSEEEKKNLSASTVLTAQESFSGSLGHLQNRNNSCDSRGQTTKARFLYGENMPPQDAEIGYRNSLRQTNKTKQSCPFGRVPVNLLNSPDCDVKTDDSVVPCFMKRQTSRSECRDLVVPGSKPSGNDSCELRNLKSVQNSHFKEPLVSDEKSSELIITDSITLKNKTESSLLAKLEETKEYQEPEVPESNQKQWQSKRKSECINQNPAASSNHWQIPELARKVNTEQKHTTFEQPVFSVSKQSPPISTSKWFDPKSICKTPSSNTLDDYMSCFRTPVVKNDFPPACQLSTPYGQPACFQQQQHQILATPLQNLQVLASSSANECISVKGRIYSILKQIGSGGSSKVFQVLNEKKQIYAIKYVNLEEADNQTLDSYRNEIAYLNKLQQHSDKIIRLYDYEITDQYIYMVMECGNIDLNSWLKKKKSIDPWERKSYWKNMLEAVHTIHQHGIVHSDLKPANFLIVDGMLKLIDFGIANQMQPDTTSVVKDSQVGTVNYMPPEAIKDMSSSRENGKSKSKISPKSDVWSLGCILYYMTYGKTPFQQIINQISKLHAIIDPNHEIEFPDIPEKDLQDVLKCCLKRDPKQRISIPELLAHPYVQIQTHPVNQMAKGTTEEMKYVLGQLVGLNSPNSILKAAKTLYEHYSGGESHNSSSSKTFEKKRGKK

[10] = biological target: T3, Aurora kinase A (Homo sapiens) (UniProt O14965); settings: at 0.1 µM
T3 sequence (whole entry): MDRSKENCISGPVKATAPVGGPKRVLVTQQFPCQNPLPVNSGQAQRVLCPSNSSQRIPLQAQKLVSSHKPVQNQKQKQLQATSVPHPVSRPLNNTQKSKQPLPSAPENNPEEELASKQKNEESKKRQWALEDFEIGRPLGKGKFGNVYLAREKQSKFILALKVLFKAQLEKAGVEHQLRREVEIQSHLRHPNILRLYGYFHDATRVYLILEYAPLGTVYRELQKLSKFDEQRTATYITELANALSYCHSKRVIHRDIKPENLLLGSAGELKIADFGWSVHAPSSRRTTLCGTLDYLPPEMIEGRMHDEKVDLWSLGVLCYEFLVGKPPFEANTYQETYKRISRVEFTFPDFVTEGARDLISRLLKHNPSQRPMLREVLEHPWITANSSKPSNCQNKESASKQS

[11] = biological target: T3, Aurora kinase A (Homo sapiens); settings: at 1 µM
[12] = biological target: Aurora kinase B (Homo sapiens) (UniProt Q96GD4); settings: at 0.1 µM
Aurora kinase B (Homo sapiens), sequence (Q96GD4 whole entry): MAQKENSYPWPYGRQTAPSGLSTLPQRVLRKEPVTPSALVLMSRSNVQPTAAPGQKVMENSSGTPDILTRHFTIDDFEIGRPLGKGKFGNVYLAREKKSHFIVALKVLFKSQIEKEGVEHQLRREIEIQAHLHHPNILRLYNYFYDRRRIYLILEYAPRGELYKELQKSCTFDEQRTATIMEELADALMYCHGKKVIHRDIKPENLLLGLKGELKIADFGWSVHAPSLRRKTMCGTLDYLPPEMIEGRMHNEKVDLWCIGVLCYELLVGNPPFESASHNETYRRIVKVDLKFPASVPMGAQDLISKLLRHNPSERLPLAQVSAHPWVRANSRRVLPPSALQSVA

[13] = biological target: Aurora kinase B (Homo sapiens) (UniProt Q96GD4); settings: at 1 µM
[14] = biological target: T4, Aurora kinase C (Homo sapiens) (UniProt Q9UQB9); settings: at 0.1 µM
T4 sequence (whole entry): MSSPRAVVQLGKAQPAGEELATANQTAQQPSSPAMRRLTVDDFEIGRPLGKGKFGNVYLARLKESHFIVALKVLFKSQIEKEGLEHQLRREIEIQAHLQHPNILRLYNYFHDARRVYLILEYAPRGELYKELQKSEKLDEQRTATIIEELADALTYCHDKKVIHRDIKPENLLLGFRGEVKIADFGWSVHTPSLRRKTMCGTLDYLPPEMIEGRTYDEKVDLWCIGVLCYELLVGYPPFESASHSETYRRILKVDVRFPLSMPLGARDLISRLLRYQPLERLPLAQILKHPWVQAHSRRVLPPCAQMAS

[15] = biological target: T4, Aurora kinase C (Homo sapiens); settings: at 1 µM
[16] = biological target: Serine/threonine-protein kinase 10 (Homo sapiens) (UniProt O94804); settings: at 0.1 µM
Serine/threonine-protein kinase 10 (Homo sapiens), sequence (O94804 whole entry, looked up): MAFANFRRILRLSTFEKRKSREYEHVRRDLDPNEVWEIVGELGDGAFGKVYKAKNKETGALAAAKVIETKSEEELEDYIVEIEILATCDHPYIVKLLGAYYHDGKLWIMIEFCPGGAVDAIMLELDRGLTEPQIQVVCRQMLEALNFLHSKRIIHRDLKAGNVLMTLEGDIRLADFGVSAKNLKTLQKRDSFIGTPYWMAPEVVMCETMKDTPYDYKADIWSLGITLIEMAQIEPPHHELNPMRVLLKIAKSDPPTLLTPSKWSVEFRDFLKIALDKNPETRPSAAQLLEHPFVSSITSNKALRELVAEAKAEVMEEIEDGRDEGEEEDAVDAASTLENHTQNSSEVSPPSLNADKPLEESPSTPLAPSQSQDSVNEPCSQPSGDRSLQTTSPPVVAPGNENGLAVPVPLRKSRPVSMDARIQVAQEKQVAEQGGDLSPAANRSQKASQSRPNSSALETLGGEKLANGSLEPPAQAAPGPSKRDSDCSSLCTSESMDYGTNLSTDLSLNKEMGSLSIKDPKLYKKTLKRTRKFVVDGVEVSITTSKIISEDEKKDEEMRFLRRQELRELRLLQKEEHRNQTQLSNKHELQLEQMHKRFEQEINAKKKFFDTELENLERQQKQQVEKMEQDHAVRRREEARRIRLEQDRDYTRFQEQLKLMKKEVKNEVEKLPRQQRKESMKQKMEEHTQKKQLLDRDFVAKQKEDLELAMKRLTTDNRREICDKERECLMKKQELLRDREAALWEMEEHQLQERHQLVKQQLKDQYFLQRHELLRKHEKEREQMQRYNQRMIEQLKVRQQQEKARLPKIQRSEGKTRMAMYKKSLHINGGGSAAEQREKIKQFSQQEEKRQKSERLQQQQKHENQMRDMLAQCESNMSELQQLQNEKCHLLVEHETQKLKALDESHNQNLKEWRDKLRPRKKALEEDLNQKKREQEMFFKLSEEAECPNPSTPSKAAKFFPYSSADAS

[17] = biological target: Serine/threonine-protein kinase 10 (Homo sapiens) (UniProt O94804); settings: at 1 µM
[18] = biological target: T5, Mitogen-activated protein kinase kinase kinase kinase 2 (Homo sapiens) (UniProt Q12851); settings: at 0.1 µM
T5 sequence (whole entry): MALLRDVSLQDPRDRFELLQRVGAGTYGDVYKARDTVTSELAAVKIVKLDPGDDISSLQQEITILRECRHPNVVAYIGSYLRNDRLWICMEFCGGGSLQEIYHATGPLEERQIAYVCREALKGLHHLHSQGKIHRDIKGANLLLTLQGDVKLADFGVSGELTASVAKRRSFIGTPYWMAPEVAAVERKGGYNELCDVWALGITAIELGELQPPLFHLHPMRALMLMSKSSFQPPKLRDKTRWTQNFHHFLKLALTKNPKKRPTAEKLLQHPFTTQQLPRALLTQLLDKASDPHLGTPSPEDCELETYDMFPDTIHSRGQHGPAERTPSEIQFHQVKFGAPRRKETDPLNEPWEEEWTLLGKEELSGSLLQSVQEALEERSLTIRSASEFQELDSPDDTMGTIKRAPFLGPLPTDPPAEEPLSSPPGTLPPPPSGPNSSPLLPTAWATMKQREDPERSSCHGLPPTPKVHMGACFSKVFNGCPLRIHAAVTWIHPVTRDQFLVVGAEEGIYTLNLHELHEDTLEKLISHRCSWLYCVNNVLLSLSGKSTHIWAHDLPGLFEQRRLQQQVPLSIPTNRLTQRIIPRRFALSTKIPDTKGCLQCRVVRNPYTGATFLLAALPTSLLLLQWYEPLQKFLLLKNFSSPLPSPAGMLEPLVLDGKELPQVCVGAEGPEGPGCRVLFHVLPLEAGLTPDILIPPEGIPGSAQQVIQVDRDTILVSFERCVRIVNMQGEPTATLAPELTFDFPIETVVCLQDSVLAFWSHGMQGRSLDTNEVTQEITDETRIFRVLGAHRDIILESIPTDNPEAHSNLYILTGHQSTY

[19] = biological target: T5, Mitogen-activated protein kinase kinase kinase kinase 2 (Homo sapiens); settings: at 1 µM
[20] = biological target: Mitogen-activated protein kinase kinase kinase kinase 4 (Homo sapiens) (UniProt O95819); settings: at 0.1 µM

High affinity nerve growth factor receptor (Homo sapiens), sequence (P04629 33-796 limits assumed): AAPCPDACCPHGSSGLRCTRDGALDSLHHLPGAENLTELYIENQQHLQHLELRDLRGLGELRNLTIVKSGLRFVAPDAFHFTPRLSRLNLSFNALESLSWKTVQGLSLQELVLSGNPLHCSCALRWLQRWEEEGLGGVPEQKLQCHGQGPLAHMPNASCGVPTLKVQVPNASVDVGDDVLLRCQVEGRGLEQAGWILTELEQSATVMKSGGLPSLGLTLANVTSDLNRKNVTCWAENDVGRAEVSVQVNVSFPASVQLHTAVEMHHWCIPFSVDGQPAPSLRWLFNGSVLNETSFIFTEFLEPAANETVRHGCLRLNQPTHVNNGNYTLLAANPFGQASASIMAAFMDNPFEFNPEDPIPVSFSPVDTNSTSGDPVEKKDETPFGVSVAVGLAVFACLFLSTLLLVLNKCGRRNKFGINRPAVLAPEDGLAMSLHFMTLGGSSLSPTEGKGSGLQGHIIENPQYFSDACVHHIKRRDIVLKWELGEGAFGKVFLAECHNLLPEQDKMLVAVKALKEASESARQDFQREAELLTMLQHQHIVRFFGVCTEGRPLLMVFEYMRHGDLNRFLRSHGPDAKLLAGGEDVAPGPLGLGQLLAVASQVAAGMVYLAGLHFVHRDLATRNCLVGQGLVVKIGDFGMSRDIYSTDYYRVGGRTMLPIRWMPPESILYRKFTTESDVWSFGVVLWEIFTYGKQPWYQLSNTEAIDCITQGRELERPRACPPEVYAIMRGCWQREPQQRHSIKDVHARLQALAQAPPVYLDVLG
BDNF/NT-3 growth factors receptor (Homo sapiens), sequence (Q16620 32-822 limits assumed): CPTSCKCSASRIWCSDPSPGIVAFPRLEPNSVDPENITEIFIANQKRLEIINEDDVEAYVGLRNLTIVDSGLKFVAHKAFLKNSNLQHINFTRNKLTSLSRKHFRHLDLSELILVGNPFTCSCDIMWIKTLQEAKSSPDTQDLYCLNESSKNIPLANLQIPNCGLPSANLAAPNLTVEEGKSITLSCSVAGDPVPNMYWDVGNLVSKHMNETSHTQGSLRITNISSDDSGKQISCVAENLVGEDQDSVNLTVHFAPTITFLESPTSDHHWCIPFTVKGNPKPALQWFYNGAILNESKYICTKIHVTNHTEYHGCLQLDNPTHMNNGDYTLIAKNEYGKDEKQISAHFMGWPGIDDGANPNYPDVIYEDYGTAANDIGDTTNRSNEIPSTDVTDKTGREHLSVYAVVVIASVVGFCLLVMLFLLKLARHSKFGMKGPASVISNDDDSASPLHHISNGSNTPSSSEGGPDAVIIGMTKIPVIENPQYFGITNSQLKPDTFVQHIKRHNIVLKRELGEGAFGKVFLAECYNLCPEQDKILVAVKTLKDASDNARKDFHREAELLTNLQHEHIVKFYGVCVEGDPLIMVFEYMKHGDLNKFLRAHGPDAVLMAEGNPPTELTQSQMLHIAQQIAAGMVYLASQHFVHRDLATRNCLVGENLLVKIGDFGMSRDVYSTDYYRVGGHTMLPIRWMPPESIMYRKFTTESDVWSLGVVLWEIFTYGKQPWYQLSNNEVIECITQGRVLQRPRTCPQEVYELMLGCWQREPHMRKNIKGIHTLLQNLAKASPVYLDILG

Structure (SMILES) | inhibition [1] [%] | inhibition [2] [%] | inhibition [3] [%] | inhibition [4] [%] | inhibition [5] [%] | inhibition [6] [%] | inhibition [7] [%] | inhibition [8] [%] | inhibition [9] [%] | inhibition [10] [%] | inhibition [11] [%] | inhibition [12] [%] | inhibition [13] [%] | inhibition [14] [%] | inhibition [15] [%] | inhibition [16] [%] | inhibition [17] [%] | inhibition [18] [%] | inhibition [19] [%] | inhibition [20] [%]
CNC(=O)c1cncc(/C=C/c2c(C)cccc2C)c1 | 0.47 | 0.05 | 0.22 | 0.47 | 1.16 | 5.71 | 35.6 | -0.15 | 5.33 | -1.77 | -0.78 | -3.36 | -3.06 | -3.26 | -9.54 | 1.24 | 10.3 | 0.91 | 4.59 | 4.81
NCc1ccc(-n2c(-c3nonc3N)nc3cnccc32)cc1 | 2.81 | 3.11 | 1.99 | 3.14 | 2.31 | 1.78 | 3.57 | -7.21 | 10.1 | 3.62 | 8.79 | 3.64 | 12.4 | 3.83 | 18.8 | 8.16 | 24.2 | 3.62 | 18.2 | 10.1
O=C(Nc1n[nH]c2cc(-c3ccccc3)ccc12)C1CC1 | 4.46 | 1.46 | 6.76 | 0.77 | 7.68 | 8.18 | 17.7 | -4.71 | 6.67 | 1.71 | 13.2 | 4.05 | 3.92 | 0.96 | 9.67 | 4.04 | 19.9 | 1.56 | 4.2 | 33.6
NS(=O)(=O)c1ccc(N/N=C2\C(=O)Nc3ccc(C(=O)NCCCn4ccnc4)cc32)cc1 | 12 | 9.05 | 43.2 | 9.74 | 44.2 | 3.46 | 4.42 | -2.26 | 71.3 | 5.44 | 49.9 | 1.38 | 17.8 | 3.31 | 23.2 | 6.25 | 12.2 | 3.32 | 8.35 | 10.8
CN(C)CCOc1ccc(-c2cc(-c3ccc4c(c3)CCC4=NO)c(-c3ccncc3)o2)cc1 | -2.77 | -0.06 | 1.62 | 0.94 | -0.98 | 0.73 | 3.15 | 0.89 | 1.15 | 0.13 | 0.04 | -1.06 | 1.93 | 0.74 | 7.21 | 16.8 | 62.6 | 2.2 | 5.27 | 0.91
CN(c1ccc(NC(=O)Nc2c(Cl)cccc2Cl)cc1)c1ccnc(Nc2cccc(CS(C)(=O)=O)c2)n1 | 68.7 | 30.1 | 55.4 | 31.7 | 88.6 | 9.28 | 21.1 | -2.98 | 19.4 | 73.9 | 97.6 | 76.4 | 84.2 | – | 104 | 90.8 | 86.5 | 11.5 | 32.9 | 34.3
CN1CCN(CCCNc2nc3ccc(Oc4ccc(NC(=O)Nc5cc(C(F)(F)F)ccc5F)cc4)cc3[nH]2)CC1 | 34 | 1.65 | 10.6 | 4.05 | 17.4 | 1 | 5.01 | -2.82 | 20.8 | -1.66 | -0.34 | -0.75 | 4.51 | -5.06 | 23.7 | 15.9 | 53 | 3.12 | 8.26 | 2.15
COc1cccc(/C=N/Nc2ncnc3c2cnn3-c2cccc(OC)c2)c1 | 4.58 | 2.99 | 5.56 | 1.57 | 2.15 | 3.48 | 2.61 | -3.27 | 9.42 | 2.87 | 3.52 | 2.75 | 5.96 | 0.31 | 3.9 | 5.31 | 6.35 | -0.07 | 2.67 | 7.63
CN(C)c1ccc2c(c1)/C(=C/Nc1ccc(S(N)(=O)=O)cc1)C(=O)N2 | 46.2 | 15.4 | 65.2 | 21 | 73.1 | 3.16 | 4.14 | 1.02 | 12.5 | 6.26 | 50.7 | 4.95 | 30.4 | 17.9 | 48 | 3 | 18.1 | 5.66 | 29.9 | 23.9
C/C(Nc1ccc(S(N)(=O)=O)cc1)=C1/C(=O)Nc2ccccc21 | 38.3 | 14.1 | 61.8 | 17.4 | 87.1 | -0.52 | -0.74 | 1.41 | 35.7 | 2.21 | 37.8 | 8.07 | 48 | 7.34 | 85.7 | 0.97 | 9.28 | 1.58 | 17.7 | 44.9
CCc1cccc(CC)c1/C=C/c1cncc(C(=O)NC)c1 | 1.65 | 1.04 | 3.79 | 1.36 | 3.49 | 3.65 | 8.4 | -7.46 | -0.69 | 2.26 | 6.42 | -0.55 | 6.73 | 0.82 | 11.7 | 1.38 | 5.08 | 0.77 | 0.32 | 1.73
NC(=O)c1cc(-c2ccc(F)cc2)cc(-c2ccncc2)c1N | -0.4 | 3.69 | 3.15 | 3.87 | 2.92 | 3.85 | 12.4 | -2.58 | 11.4 | 3.42 | 4.02 | 2.72 | 3.54 | -0.44 | -4.53 | 6.15 | 5.86 | 0.12 | 2.33 | 4.49
C[C@@H](Oc1cc(-n2cnc3ccc(OCC4CCN(C)CC4)cc32)sc1C(N)=O)c1ccccc1Cl | 5.94 | 3.02 | 10.1 | 4.35 | 10.4 | 5.54 | 8.91 | -2.69 | 43.2 | 3.84 | 6.43 | 4.49 | 5.33 | -0.3 | 3 | 63.3 | 86.9 | 2.59 | 13.9 | 4.27
Fc1ccc(-c2ncn(C3CCNCC3)c2-c2ccnc(Oc3ccc(F)c(F)c3)n2)cc1 | 3.11 | 3.23 | 3.93 | 2.87 | 4.23 | -5.36 | 0.03 | -3.58 | 14 | -0.65 | -0.3 | -1.34 | 1.81 | -2.62 | 4.92 | 4.63 | 8.33 | 1.35 | 3.76 | 9.16
